Test results reported in PubChem BioAssay (NCATS).
Results filed as inconclusive are left out. Entries that show only a call come without a potency. Active and inactive are the calls of the source. Unless noted, the call rests on the fitted dose curve; in most records, active means well fitted curve in the direction sought with a large enough effect; inconclusive means small, poorly fitted or top-dose-only effect, or another doubt; inactive means no such curve, though single readings can be large; an effect the other way counts as inactive or inconclusive.

How the values were obtained:
[1] = biological target: Atrial natriuretic peptide receptor 1 (Homo sapiens) (UniProt P16066); assay: Natriuretic polypeptide receptor (hNpr1) antagonism - Pilot screen (AID 1347049; calls by dose curve;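 further: HEK293 cells with hNpr1 and GloSensor cGMP luciferase stimulated by 0.1 nM hNppA; agonist-evoked cGMP luminescence read 20 min after hNppA addition; series mostly up to about 58 µM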)
Atrial natriuretic peptide receptor 1 (Homo sapiens), sequence (P16066 whole entry, looked up): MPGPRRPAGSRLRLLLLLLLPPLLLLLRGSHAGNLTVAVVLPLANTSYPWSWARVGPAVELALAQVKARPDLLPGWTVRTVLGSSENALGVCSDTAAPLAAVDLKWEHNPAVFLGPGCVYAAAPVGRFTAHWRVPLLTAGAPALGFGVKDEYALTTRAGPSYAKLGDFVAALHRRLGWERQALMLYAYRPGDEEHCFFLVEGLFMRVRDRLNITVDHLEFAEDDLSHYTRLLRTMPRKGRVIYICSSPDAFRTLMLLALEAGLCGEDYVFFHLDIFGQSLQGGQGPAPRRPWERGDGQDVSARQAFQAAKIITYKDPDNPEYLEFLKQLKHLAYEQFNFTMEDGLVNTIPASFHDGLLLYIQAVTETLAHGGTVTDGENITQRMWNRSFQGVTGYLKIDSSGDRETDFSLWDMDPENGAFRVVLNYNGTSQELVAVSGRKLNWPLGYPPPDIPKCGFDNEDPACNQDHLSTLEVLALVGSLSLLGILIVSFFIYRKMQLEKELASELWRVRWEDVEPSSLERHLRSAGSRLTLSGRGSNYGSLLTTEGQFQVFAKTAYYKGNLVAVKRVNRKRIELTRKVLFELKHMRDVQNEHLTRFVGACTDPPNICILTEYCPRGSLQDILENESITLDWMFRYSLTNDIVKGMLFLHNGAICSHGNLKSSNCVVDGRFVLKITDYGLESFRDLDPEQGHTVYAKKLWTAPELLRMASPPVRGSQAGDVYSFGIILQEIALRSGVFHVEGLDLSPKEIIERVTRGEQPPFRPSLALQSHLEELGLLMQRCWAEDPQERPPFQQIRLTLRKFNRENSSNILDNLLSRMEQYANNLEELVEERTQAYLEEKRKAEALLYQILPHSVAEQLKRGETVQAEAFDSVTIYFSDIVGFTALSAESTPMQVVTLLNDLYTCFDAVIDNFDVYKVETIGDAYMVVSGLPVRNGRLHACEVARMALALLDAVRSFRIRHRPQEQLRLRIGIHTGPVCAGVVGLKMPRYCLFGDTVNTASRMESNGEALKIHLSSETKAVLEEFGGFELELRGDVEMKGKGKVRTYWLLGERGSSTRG
Outline: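 Cells expressing receptor plus cGMP biosensor are seeded and incubated overnight at 37C, then loaded with GloSensor reagent (2% final) at room temperature for 2 h. Library compounds go on for 30 min. A pre-read precedes agonist (hNppA, 0.1 nM final) and a 20-min readout.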

[2] = biological target: Atrial natriuretic peptide receptor 2 (Homo sapiens) (UniProt P20594); assay: Natriuretic polypeptide receptor (hNpr2) antagonism - Pilot subtype selectivity assay (AID 1347050; calls by dose curve)
Atrial natriuretic peptide receptor 2 (Homo sapiens), sequence (P20594 whole entry, looked up): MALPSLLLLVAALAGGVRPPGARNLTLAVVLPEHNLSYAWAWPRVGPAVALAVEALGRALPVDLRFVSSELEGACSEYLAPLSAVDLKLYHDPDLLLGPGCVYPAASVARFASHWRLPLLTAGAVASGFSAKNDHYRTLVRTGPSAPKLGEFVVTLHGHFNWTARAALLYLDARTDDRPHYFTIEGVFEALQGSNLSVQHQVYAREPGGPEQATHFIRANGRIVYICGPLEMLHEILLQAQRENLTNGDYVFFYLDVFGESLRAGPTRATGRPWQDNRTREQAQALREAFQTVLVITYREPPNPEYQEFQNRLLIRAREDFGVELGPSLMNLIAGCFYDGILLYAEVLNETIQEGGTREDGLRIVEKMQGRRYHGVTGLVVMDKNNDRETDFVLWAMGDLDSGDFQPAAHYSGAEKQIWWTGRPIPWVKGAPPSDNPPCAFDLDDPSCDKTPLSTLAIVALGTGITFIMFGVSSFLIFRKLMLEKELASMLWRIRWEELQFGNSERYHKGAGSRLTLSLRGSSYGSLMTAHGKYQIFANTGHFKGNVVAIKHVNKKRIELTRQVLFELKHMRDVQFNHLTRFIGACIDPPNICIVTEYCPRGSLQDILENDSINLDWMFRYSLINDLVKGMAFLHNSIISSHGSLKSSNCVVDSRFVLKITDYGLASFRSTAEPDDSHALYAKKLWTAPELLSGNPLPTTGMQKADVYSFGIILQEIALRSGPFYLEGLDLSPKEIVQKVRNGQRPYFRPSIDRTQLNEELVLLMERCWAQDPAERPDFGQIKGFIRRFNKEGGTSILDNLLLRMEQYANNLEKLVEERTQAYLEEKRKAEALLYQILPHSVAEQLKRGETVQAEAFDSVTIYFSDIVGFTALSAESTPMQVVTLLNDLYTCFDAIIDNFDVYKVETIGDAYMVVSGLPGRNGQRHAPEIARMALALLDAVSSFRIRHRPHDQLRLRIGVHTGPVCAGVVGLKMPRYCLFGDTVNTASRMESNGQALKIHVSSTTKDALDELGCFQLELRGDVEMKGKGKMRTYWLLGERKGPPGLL
Outline: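 Read-out: GloSensor luminescence (CCD imager), baseline vs post-stimulation. HEK293 cells expressing hNpr2; compounds pre-incubated 30-50 min at ambient temperature; hNppC 1 nM final, 20 min.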

[3] = NS1 protein of Zika virus - qHTS assay to identify small molecule inhibitors in human HEK 293 cells (AID 1347053); further: series mostly up to about 46 µM; nearly all actives have a fitted effect of over 55% in size
Outline: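 Readout was TR-FRET using paired anti-NS1 antibodies after 24 h infection of HEK 293 cells with ZIKV MR766 (MOI = 0.5). Compound preceded virus by 1 h; reduced signal reflects lower NS1 expression.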

[4] = biological target: Parathyroid hormone/parathyroid hormone-related peptide receptor (Homo sapiens) (UniProt Q03431); assay: qHTS for PTHR1 Agonists: Optimization Screen against the NCGC LOPAC library (AID 1347079);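 further: GloSensor cAMP luminescence in HEK-293 GP2 cells expressing human PTHR1 with IBMX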
Parathyroid hormone/parathyroid hormone-related peptide receptor (Homo sapiens), sequence (Q03431 whole entry, looked up): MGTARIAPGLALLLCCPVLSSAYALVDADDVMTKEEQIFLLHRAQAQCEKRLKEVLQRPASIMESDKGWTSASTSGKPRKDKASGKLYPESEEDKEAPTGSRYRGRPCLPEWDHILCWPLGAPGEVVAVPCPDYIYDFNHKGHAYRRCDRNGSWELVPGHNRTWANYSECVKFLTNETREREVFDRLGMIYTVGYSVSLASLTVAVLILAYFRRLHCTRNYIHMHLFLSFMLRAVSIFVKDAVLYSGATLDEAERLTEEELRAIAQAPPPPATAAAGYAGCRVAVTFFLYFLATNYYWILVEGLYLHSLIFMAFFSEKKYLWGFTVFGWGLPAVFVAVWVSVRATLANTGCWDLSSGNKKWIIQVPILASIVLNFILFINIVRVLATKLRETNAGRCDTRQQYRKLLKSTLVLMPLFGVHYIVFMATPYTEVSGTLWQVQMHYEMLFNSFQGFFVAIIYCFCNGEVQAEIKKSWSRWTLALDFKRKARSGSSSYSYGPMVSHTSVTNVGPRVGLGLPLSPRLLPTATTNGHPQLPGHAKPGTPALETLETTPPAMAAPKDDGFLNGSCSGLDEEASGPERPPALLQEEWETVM
Outline: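 Signal increase flags agonism. GP2 cells, derived from HEK-293, express human PTHR1 and a GloSensor cAMP construct.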

[5] = qHTS of pediatric cancer cell lines to identify multiple opportunities for drug repurposing: Primary screen for TC32 cells (AID 1347089); further: nearly all actives have a fitted effect of over 60% in size; further: potency means the concentration at half of the fitted maximal effect
Outline: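 qHTS, TC32, 48 h drug treatment, CellTiter-Glo luminescence as a proxy for metabolically active cells; primary top concentration 46 µM (MIPE 11-pt, NPC 8-pt); confirmatory 11-pt.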

[6] = qHTS of pediatric cancer cell lines to identify multiple opportunities for drug repurposing: Primary screen for DAOY cells (AID 1347090); further: nearly all actives have a fitted effect of over 55% in size; further: potency means the concentration at half of the fitted maximal effect
Outline: (§1)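 Eight- or eleven-point concentration series, 48 h treatment at 37 degrees C in growth media; readout CellTiter-Glo luminescence. Potency and efficacy were taken from the concentration-response curves.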

[7] = qHTS of pediatric cancer cell lines to identify multiple opportunities for drug repurposing: Primary screen for SJ-GBM2 cells (AID 1347091); further: potency means the concentration at half of the fitted maximal effect
Outline: as §1

[8] = biological target: T1, Tyrosine-protein phosphatase non-receptor type substrate 1 (Homo sapiens) + Leukocyte surface antigen CD47 (Homo sapiens) (UniProt P78324+Q08722); assay: CD47-SIRPalpha protein protein interaction - LANCE assay qHTS validation (AID 1347057; active means well fitted curve in the direction sought with a large enough effect in the signal ratio, with a control signal flat, not every such curve was filed as active; the % refers to the signal ratio; further: series mostly up to about 38 µM)
T1 sequence (P78324 whole entry, looked up, the tested form may be a part): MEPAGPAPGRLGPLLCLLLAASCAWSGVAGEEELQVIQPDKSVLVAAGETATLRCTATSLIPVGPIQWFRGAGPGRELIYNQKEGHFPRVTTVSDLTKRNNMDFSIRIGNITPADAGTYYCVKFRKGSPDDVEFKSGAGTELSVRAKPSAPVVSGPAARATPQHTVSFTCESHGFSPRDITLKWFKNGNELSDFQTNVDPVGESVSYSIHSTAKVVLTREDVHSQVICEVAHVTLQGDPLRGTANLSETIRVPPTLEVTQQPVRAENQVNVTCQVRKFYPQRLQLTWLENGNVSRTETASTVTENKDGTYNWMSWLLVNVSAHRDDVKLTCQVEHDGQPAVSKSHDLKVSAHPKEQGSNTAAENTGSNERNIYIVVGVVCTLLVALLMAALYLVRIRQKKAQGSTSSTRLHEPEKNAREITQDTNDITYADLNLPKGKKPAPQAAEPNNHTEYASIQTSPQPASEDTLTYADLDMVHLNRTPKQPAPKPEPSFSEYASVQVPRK
T1 sequence (Q08722 whole entry, looked up, the tested form may be a part): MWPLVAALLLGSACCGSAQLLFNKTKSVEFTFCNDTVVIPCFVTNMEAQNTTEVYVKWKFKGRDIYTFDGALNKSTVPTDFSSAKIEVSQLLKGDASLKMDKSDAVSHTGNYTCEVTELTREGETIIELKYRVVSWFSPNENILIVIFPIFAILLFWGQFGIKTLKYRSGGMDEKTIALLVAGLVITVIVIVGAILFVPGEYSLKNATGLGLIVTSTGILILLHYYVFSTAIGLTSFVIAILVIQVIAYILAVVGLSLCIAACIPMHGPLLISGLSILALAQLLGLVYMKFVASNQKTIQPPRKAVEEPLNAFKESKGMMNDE
Outline: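 Inhibition of soluble CD47/SIRPalpha ectodomain association by titrated compounds, measured as 665/615 nm time-resolved FRET ratio after sequential 30 min room-temperature incubations.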

[9] = biological target: T1, Tyrosine-protein phosphatase non-receptor type substrate 1 (Homo sapiens) + Leukocyte surface antigen CD47 (Homo sapiens); assay: CD47-SIRPalpha protein protein interaction - HTRF assay qHTS validation (AID 1347058; active means well fitted curve in the direction sought with a large enough effect in the signal ratio, not every such curve was filed as active; the % refers to the signal ratio; further: series mostly up to about 38 µM)
Outline: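 Soluble extracellular domains (6His-CD47, Avi-tag-biotinylated SIRPalpha) in PBS pH 7.4 with 0.05% IGEPAL CA-630. Compounds were preincubated 30 min at RT with CD47 and anti-His-Eu, then SIRPalpha and SAV-XL665 were added. TR-FRET 665/615 ratio.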

[10] = biological target: T1, Tyrosine-protein phosphatase non-receptor type substrate 1 (Homo sapiens) + Leukocyte surface antigen CD47 (Homo sapiens); assay: CD47-SIRPalpha protein protein interaction - Alpha assay qHTS validation (AID 1347059);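 further: bead proximity luminescence from CD47 binding SIRPalpha after compound preincubation with SIRPalpha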
Outline: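 In PBS (pH 7.4) with 0.05% IGEPAL CA-630, compound is preincubated with biotin-Avi-SIRPalpha ectodomain before His-CD47 ectodomain and affinity beads are added. Light-protected room-temperature incubations; AlphaScreen readout.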

Structure (SMILES): N=c1nc(N2CCCCC2)cc(N)n1O
- outcome [1]: inactive
- Potency [2]: inactive
- Potency [3]: inactive
- outcome [4]: inactive
- Potency [5]: inactive
- Potency [6]: inactive
- Potency [7]: inactive

Structure (SMILES): CCN(CC)CCCC(C)Nc1ccnc2cc(Cl)ccc12 (configuration not stated)
- outcome [1]: inactive
- Potency [2]: inactive
- Potency [3]: inactive
- outcome [4]: inactive
- Potency [5]: inactive
- Potency [7]: inactive

Structure (SMILES): C[C@]12CCC(=O)C=C1CC[C@@H]1[C@@H]2[C@@H](O)C[C@@]2(C)[C@H]1CC[C@]2(O)C(=O)CO
- outcome [1]: inactive
- Potency [2]: inactive
- Potency [3]: inactive
- outcome [4]: inactive
- Potency [5]: inactive
- Potency [6]: inactive
- Potency [7]: inactive

Structure (SMILES): Clc1ccc(Nc2nnc(Cc3ccncc3)c3ccccc23)cc1
- Potency [3]: inactive
- Potency [5]: inactive

Structure (SMILES): Nc1ncnc2nc(-c3ccc(N4CCOCC4)nc3)cc(-c3cccc(Br)c3)c12
- outcome [1]: inactive
- Potency [2]: inactive
- Potency [3]: inactive
- outcome [4]: inactive
- Potency [5]: inactive
- Potency [7]: inactive

Structure (SMILES): Cc1ccc(N(CC2=NCCN2)c2cccc(O)c2)cc1
- outcome [1]: inactive
- Potency [2]: inactive
- Potency [3]: inactive
- outcome [4]: inactive
- Potency [5]: inactive
- Potency [6]: inactive
- Potency [7]: inactive

Structure (SMILES): CCOc1ccn(-c2ccc(F)cc2)c(=O)c1C(=O)Nc1ccc(Oc2ccnc(N)c2Cl)c(F)c1
- Potency [3]: inactive
- Potency [5]: inactive

Structure (SMILES): Cc1cnc(NC(=O)C2=C(O)c3ccccc3S(=O)(=O)N2C)s1
- Potency [3]: inactive
- outcome [8]: inactive
- outcome [9]: inactive
- outcome [10]: inactive
- outcome [4]: inactive
- Potency [5]: inactive
- Potency [6]: inactive
- Potency [7]: inactive

Structure (SMILES): Cc1c(CCOc2ccc(C(=O)O)cc2)c2cc(Cl)ccc2n1C(c1ccccc1)c1ccccc1
- Potency [3]: inactive
- Potency [5]: inactive

Structure (SMILES): Cc1cccc(-c2[nH]c(C(C)(C)C)nc2-c2ccc3nccnc3c2)n1
- outcome [1]: inactive
- Potency [2]: inactive
- Potency [3]: inactive
- outcome [8]: inactive
- outcome [10]: inactive
- outcome [4]: inactive
- Potency [5]: 13.1 µM (active)
- Potency [7]: 8.33 µM (active)

Structure (SMILES): CCCc1nn(C)c2c(=O)[nH]c(-c3cc(S(=O)(=O)N4CCN(C)CC4)ccc3OCC)nc12
- Potency [3]: inactive
- outcome [8]: inactive
- outcome [10]: inactive
- Potency [5]: inactive
- Potency [6]: inactive
- Potency [7]: inactive

Structure (SMILES): NC[C@H](O)c1ccc(O)c(O)c1
- outcome [1]: inactive
- Potency [2]: inactive
- Potency [3]: inactive
- outcome [8]: inactive
- outcome [10]: inactive
- outcome [4]: inactive
- Potency [5]: inactive
- Potency [6]: inactive
- Potency [7]: inactive

Structure (SMILES): CS(=O)(=O)c1cccc(CNc2nc(Nc3ccc4c(c3)CCC(=O)N4)ncc2C(F)(F)F)c1
- Potency [3]: inactive
- outcome [8]: inactive
- outcome [10]: inactive
- Potency [7]: 10.5 µM (active)

Structure (SMILES): CN(C)c1ccc(Nc2nc(N)n(C(=O)c3c(F)cccc3F)n2)cc1
- Potency [3]: inactive

Structure (SMILES): c1ccc([C@H]2CN3CCSC3=N2)cc1
- Potency [2]: inactive
- Potency [3]: inactive
- outcome [8]: inactive
- outcome [9]: inactive
- outcome [10]: inactive
- outcome [4]: inactive
- Potency [5]: inactive
- Potency [6]: inactive
- Potency [7]: inactive

Structure (SMILES): CC[C@H](Nc1ncnc2nc[nH]c12)c1nc2cccc(F)c2c(=O)n1-c1ccccc1
- Potency [3]: inactive

Structure (SMILES): Cn1c(=O)c(F)c(Nc2ccc(I)cc2F)c2c(=O)n(C[C@@H](O)CO)cnc21
- Potency [3]: inactive
- Potency [5]: inactive
- Potency [6]: 18.7 µM (active)

Structure (SMILES): CCC(=O)N[C@H]1CC[C@H](C(=O)N(C)c2ccc(-c3nc4ccccc4o3)cc2)C1
- Potency [3]: inactive
- Potency [5]: inactive
- Potency [6]: 5.9 µM (active)

Structure (SMILES): C[C@@H]1CN(Cc2ccc(F)cc2)[C@@H](C)CN1C(=O)c1cc2c(C(=O)C(=O)N(C)C)cn(C)c2cc1Cl
- Potency [3]: inactive
- Potency [5]: inactive

Structure (SMILES): O=C(C=Cc1ccc(/C=C/C(=O)Nc2ccc(C3=NCCN3)cc2)cc1)Nc1ccc(C2=NCCN2)cc1
- Potency [3]: inactive
- Potency [5]: inactive
- Potency [6]: inactive

Structure (SMILES): Nc1nc2[nH]cc(CCc3ccc(C(=O)N[C@@H](CCC(=O)O)C(=O)O)cc3)c2c(=O)[nH]1
- Potency [3]: inactive
- Potency [5]: 4.66 µM (active)
- Potency [6]: inactive

Structure (SMILES): Cc1cccc(-c2nn(C(=S)Nc3ccccc3)cc2-c2ccnc3ccccc23)n1
- Potency [3]: inactive
- Potency [5]: inactive
- Potency [6]: inactive

Structure (SMILES): CNC(=O)c1ccc(N2C(=S)N(c3ccc(C#N)c(C(F)(F)F)c3)C(=O)C2(C)C)cc1F
- Potency [3]: inactive
- Potency [5]: inactive
- Potency [6]: inactive

Structure (SMILES): CNCc1ccc(-c2[nH]c3cc(F)cc4c3c2CCNC4=O)cc1
- Potency [3]: inactive
- Potency [5]: inactive
- Potency [6]: inactive

Structure (SMILES): COc1cc(Oc2ccnc3cc(OC)c(OC)cc23)ccc1NC(=O)NC(C)c1nccs1 (configuration not stated)
- Potency [3]: inactive
- Potency [5]: inactive
- Potency [6]: inactive

Structure (SMILES): COc1ccccc1-c1cccc(-c2c(O)c3cc(C#N)c(Cl)cc3[nH]c2=O)c1
- Potency [3]: inactive
- Potency [5]: inactive
- Potency [6]: inactive

Structure (SMILES): CCN(c1ccccc1)c1cc(NC)[n+](C)c(C)n1
- Potency [3]: inactive
- Potency [5]: inactive
- Potency [6]: inactive
